The source made the active and inactive calls. Rule for the calls: active = hit-call score of the fitted dose curve at least 0.9, where 1 is the maximum; inactive = score below 0.9.
Tests used:
[1] = APR_HepG2_NuclearSize_72hr: Apredica 72-hour HepG2 Assay for Nuclear Size (AID 2282925); conditions: high-content imaging, actives raise or lower the signal
How it was run: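 HepG2 cells were exposed to compounds at ten concentrations from 0.39 to 200 uM (duplicate, 0.5% DMSO final) for 72 hr. After fixation in 3.7% formaldehyde, nuclei were stained with Hoechst 33342 (2 ug/mL) and imaged at 20x.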

[2] = ATG_CRE_CIS: Attagene CIS-FACTORIAL HepG2 Assay for human cAMP Responsive Element (CRE) binding protein 3 (AID 2282926); conditions: HepG2 CRE cis-reporter, Attagene multiplexed mRNA; actives raise or lower the signal
How it was run: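 Transfected HepG2 were treated for 24 hours, then RNA was extracted and reporter cDNA amplified with sequence-specific primers. Labelled fragments were separated by capillary electrophoresis, and the CRE signal was fitted bidirectionally with DMSO as baseline.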

[3] = target: CCAAT/enhancer-binding protein beta (Homo sapiens) (UniProt P17676); assay: ATG_C_EBP_CIS: Attagene CIS-FACTORIAL HepG2 Assay for human CCAAT/Enhancer Binding Protein (C/EBP) beta (AID 2282927); conditions: HepG2 Attagene cis-factorial transcription factor reporter; actives raise or lower the signal
How it was run: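 Following a 24 h incubation with test chemical, transfected HepG2 cells yielded RNA whose reporter transcripts were quantified by RT-PCR and fluorescent capillary electrophoresis, with DMSO serving as baseline for bidirectional fitting.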

[4] = ATG_CMV_CIS: Attagene CIS-FACTORIAL HepG2 Assay for human CMV (Internal Marker) (AID 2282928); conditions: HepG2 CMV promoter reporter, transcription factor profiling; actives raise or lower the signal;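 note: endpoint acts as a background internal control marker rather than a target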
How it was run: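 CMV internal-marker background readout in transiently transfected HepG2 cells bearing cis-regulated reporter units. Reporter mRNA is measured 24 h after dosing by RT-PCR and capillary electrophoresis, with bidirectional fitting against DMSO.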

[5] = ATG_DR4_LXR_CIS: Attagene CIS-FACTORIAL HepG2 Assay for human Liver X Receptor (LXR), DR4 submotif (AID 2282929); conditions: HepG2 Attagene DR4 cis-reporter, mRNA transcription; actives raise or lower the signal
How it was run: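 Cells were transfected with multiple reporter transcription units, exposed to chemicals for 24 hours, then lysed for RNA. Reporter mRNA induction was measured by RT-PCR with capillary electrophoresis detection and fitted in both directions relative to DMSO.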

[6] = target: Aryl hydrocarbon receptor (Homo sapiens) (UniProt P35869); assay: ATG_Ahr_CIS: Attagene CIS-FACTORIAL HepG2 Assay for human Aryl Hydrocarbon Receptor (Ahr) (AID 2282930); conditions: HepG2 AhR cis-factorial reporter transcription; actives raise or lower the signal
How it was run: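 Values derive from bidirectional fitting against DMSO negative control. Underlying signal: cis-element reporter mRNA in transiently transfected HepG2, harvested 24 h post-dose and measured by RT-PCR plus capillary electrophoresis.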

[7] = ATG_AP_1_CIS: Attagene CIS-FACTORIAL HepG2 Assay for human Activator Protein 1 (AP-1) (AID 2282931); conditions: HepG2 Attagene cis-factorial AP-1 reporter mRNA; actives raise or lower the signal
How it was run: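 Endogenous transcription-factor activity in human HepG2 liver cells is read through a cis-promoter reporter transcript, sampled 24 h after dosing. Detection uses RT-PCR with capillary electrophoresis; values come from bidirectional fitting relative to DMSO.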

[8] = ATG_AP_2_CIS: Attagene CIS-FACTORIAL HepG2 Assay for human Activator Protein 2 (AP-2) (AID 2282932); conditions: HepG2 AP-2 cis-reporter, Attagene transcription factor profiling; actives raise or lower the signal
How it was run: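 HepG2 cells were transiently transfected with multiple cis-promoter reporter transcription units and dosed for 24 h. Reporter mRNA was measured by RT-PCR with capillary electrophoresis fluorescence; bidirectional fits relative to DMSO baseline.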

[9] = ATG_BRE_CIS: Attagene CIS-FACTORIAL HepG2 Assay for human Bone Morphogenetic Protein (BMP) Response Element (BRE) (AID 2282933); conditions: HepG2 BMP response element reporter, Attagene transcription factor profiling; actives raise or lower the signal
How it was run: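 A HepG2 multiplex reporter system measured inducible reporter mRNA 24 h post-dosing. Detection: RT-PCR, 6-FAM primer extension, HpaI digestion, capillary electrophoresis. Activity fitted bidirectionally relative to DMSO.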

[10] = target: Retinoic acid receptor alpha (Homo sapiens) (UniProt P10276); assay: ATG_DR5_RAR_CIS: Attagene CIS-FACTORIAL HepG2 Assay for human Retinoic Acid Receptor Alpha (RARE), DR5 submotif (AID 2282934); conditions: HepG2 Attagene cis-factorial RARE DR5 reporter, mRNA; actives raise or lower the signal
How it was run: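 Endpoint fitted in both directions relative to DMSO as negative control. It reflects DR5 cis-element reporter mRNA induction in transiently transfected HepG2 cells, measured 24 h after dosing through RT-PCR and fluorescent capillary electrophoresis.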

[11] = target: Transcription factor E2F1 (Homo sapiens) (UniProt Q01094); assay: ATG_E2F_CIS: Attagene CIS-FACTORIAL HepG2 Assay for human E2F Transcription Factor 1 (AID 2282935); conditions: HepG2 Attagene cis-reporter, E2F reporter RNA transcripts; actives raise or lower the signal
How it was run: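 HepG2 cells transiently transfected with multiplexed cis-element reporter units, dosed for 24 h. Reporter mRNA measured by RT-PCR, 6-FAM primer-extension labeling, HpaI digestion and capillary electrophoresis; bidirectional fit versus DMSO baseline.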

[12] = ATG_E_Box_CIS: Attagene CIS-FACTORIAL HepG2 Assay for human Enhancer Box (E-box) (AID 2282936); conditions: HepG2 E-box cis-reporter transcription, actives raise or lower the signal
How it was run: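 HepG2 cells transiently transfected with multiplexed cis-element reporter units sensing endogenous transcription factor activity; 24 h compound exposure. Reporter mRNA measured by RT-PCR, 6-FAM primer extension, HpaI digestion and capillary electrophoresis; bidirectional fit versus DMSO.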

[13] = ATG_M_61_CIS: Attagene CIS-FACTORIAL HepG2 Assay for M61 Transcription Factor (Internal Marker) (AID 2282937); conditions: HepG2 Attagene CIS-FACTORIAL M61 internal marker reporter; actives raise or lower the signal
How it was run: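 Cells were transfected with reporter units under cis-regulatory promoters, treated with chemicals for 24 h, then lysed for RNA. Reporter transcripts were quantified by RT-PCR and capillary electrophoresis, and activity was fitted bidirectionally against DMSO.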

[14] = ATG_EGR_CIS: Attagene CIS-FACTORIAL HepG2 Assay for human Early Growth Response 1 (EGR1) (AID 2282938); conditions: HepG2 Attagene CIS-FACTORIAL EGR reporter mRNA; actives raise or lower the signal
How it was run: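 Endogenous TF activity in HepG2 liver cells was gauged through cis-promoter reporter constructs transiently transfected. After 24 h dosing, reporter mRNA was quantified by RT-PCR and capillary electrophoresis, and curves fitted in both directions versus DMSO.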

[15] = ATG_M_19_CIS: Attagene CIS-FACTORIAL HepG2 Assay for M19 Transcription Factor (Internal Marker) (AID 2282939); conditions: HepG2 Attagene CIS-FACTORIAL M19 internal marker reporter; actives raise or lower the signal
How it was run: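 Chemical-treated HepG2 (24 h) with MRTU constructs; reporter transcripts detected by fluorescent RT-PCR fragment analysis on capillary electrophoresis. Internal background marker, DMSO as baseline.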

[16] = ATG_ERE_CIS: Attagene CIS-FACTORIAL HepG2 Assay for Estrogen Response Element (ERE) (AID 2282940); conditions: HepG2 ERE cis-reporter, Attagene RNA transcript; actives raise or lower the signal
How it was run: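 Human liver cells (HepG2) bearing transiently transfected, promoter-regulated reporter units were exposed 24 h. Reporter mRNA induction was detected by capillary electrophoresis of labelled RT-PCR products and fitted bidirectionally to DMSO.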

[17] = ATG_Ets_CIS: Attagene CIS-FACTORIAL HepG2 Assay for human Erythroblast Transformation Specific (ETS) (AID 2282941); conditions: HepG2 ETS cis-reporter transcription, actives raise or lower the signal
How it was run: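 HepG2 cells transfected with multiple cis-regulated reporter units measuring endogenous ETS-driven transcription, 24 h after dosing. Reporter mRNA quantified by RT-PCR with capillary electrophoresis; bidirectional fit relative to DMSO.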

[18] = target: Hepatocyte nuclear factor 3-beta (Homo sapiens) (UniProt Q9Y261); assay: ATG_FoxA2_CIS: Attagene CIS-FACTORIAL HepG2 Assay for human Forkhead box A2 (FOXA2) (AID 2282942); conditions: HepG2 cis-reporter transcription factor activity, 24 h; actives raise or lower the signal
How it was run: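 Endogenous transcription factor activity was read in HepG2 cells carrying transiently transfected cis-promoter reporter units. After 24 h dosing, reporter mRNA was quantified by RT-PCR and capillary electrophoresis, and values fitted bidirectionally versus DMSO.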

[19] = ATG_FoxO_CIS: Attagene CIS-FACTORIAL HepG2 Assay for human Forkhead box O (FoxO) (AID 2282943); conditions: HepG2 Attagene cis-reporter, FoxO element, mRNA; actives raise or lower the signal
How it was run: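 Values reflect reporter mRNA induction or loss in HepG2 cells 24 h post-dosing, fitted bidirectionally with DMSO as negative control and baseline. Detection used RT-PCR and fluorescence capillary electrophoresis.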

[20] = ATG_GATA_CIS: Attagene CIS-FACTORIAL HepG2 Assay for human GATA Binding Protein (AID 2282944); conditions: HepG2 GATA cis-element reporter, Attagene multiplex mRNA; actives raise or lower the signal
How it was run: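 Transfected cis-reporter HepG2 cells were treated with chemicals for 24 hours. Total RNA was then converted to cDNA, amplified with reporter-specific primers and analysed by fluorescent capillary electrophoresis, using DMSO-treated wells as baseline.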

Measured: AC50

Chain of Hepatocyte nuclear factor 3-beta (Homo sapiens) (Q9Y261 whole entry, looked up): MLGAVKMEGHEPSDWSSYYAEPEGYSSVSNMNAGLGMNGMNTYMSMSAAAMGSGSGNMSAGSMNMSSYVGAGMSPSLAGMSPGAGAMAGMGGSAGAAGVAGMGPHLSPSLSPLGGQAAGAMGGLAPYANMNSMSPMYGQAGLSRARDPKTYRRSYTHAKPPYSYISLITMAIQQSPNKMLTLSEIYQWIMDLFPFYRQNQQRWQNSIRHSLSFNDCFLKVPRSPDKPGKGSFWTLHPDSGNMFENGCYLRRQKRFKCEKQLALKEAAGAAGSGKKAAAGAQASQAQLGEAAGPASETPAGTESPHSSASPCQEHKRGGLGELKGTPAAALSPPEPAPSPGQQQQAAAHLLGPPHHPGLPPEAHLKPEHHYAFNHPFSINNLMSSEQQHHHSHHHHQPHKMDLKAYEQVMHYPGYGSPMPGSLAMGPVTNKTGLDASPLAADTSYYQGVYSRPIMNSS
Chain of Aryl hydrocarbon receptor (Homo sapiens) (P35869 whole entry, looked up): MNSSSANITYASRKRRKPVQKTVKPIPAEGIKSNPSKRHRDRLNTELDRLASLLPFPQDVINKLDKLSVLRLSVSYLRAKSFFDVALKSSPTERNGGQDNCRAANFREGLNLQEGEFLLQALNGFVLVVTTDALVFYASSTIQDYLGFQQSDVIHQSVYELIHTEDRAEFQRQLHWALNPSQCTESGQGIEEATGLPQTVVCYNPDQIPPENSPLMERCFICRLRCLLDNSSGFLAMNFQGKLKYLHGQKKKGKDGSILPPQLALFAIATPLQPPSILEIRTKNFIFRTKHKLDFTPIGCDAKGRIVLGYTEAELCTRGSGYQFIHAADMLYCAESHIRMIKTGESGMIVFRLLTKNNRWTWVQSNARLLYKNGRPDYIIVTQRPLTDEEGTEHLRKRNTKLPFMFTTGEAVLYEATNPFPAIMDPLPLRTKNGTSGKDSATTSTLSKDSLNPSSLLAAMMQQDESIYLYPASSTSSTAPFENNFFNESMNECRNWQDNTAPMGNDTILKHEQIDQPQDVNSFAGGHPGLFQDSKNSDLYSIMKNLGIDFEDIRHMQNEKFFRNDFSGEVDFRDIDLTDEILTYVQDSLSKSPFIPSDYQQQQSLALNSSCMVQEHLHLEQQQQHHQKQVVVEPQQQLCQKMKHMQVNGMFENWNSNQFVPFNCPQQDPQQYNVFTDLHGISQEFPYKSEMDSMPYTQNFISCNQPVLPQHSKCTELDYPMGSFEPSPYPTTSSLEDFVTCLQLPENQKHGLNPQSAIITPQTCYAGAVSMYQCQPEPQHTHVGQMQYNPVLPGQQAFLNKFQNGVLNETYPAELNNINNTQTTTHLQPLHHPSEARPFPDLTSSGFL
Chain of CCAAT/enhancer-binding protein beta (Homo sapiens) (P17676 whole entry, looked up): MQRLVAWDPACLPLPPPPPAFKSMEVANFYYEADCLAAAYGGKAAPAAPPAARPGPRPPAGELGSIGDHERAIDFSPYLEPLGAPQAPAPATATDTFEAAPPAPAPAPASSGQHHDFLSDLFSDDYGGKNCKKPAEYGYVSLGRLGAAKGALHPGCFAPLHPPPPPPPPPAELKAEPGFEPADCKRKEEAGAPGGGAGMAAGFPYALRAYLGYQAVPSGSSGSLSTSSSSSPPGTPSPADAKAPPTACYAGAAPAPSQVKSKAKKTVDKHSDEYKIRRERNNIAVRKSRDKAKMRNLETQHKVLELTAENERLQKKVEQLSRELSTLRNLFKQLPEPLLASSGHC
Chain of Retinoic acid receptor alpha (Homo sapiens) (P10276 whole entry, looked up): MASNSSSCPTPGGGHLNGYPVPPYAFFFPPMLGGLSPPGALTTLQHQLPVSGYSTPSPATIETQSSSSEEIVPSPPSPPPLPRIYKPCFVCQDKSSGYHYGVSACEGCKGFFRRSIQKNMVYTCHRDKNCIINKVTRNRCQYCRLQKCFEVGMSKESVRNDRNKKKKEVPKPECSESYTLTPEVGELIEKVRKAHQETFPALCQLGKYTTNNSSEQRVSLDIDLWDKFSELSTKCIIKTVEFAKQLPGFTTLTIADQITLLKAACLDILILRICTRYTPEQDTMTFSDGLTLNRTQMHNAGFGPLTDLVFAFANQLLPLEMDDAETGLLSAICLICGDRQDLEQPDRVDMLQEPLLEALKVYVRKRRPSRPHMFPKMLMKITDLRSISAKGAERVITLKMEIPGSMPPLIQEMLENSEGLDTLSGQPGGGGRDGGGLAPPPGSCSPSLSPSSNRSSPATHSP
Chain of Transcription factor E2F1 (Homo sapiens) (Q01094 whole entry, looked up): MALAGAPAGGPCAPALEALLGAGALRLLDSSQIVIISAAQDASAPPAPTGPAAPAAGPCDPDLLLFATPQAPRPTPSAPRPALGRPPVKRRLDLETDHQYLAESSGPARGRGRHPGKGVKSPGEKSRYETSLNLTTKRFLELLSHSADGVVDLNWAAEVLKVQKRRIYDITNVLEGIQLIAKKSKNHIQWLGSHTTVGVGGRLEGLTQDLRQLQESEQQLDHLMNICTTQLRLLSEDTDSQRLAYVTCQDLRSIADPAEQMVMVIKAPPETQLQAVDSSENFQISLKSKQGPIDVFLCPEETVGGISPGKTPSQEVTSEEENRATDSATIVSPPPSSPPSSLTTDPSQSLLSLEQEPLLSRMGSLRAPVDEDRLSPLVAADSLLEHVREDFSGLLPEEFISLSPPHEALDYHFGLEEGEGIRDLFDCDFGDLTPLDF

O=S(=O)(O)c1ccc(N=Nc2c(O)ccc3cc(S(=O)(=O)O)ccc23)cc1
inactive: [1] | [2] | [3] | [4] | [5] | [6] | [7] | [8] | [9] | [10] | [11] | [12] | [13] | [14] | [15] | [16] | [17] | [18] | [19] | [20]

Cc1ncc([C@@H](CCCCCCc2ccc3c(n2)NCCC3)CC(=O)O)cn1
active: [1] 0.0398 µM | [7] 0.0172 µM
inactive: [2] | [3] | [4] | [5] | [6] | [8] | [9] | [11] | [12] | [13] | [15] | [16] | [18] | [19] | [20]

CCCCN1C(=O)[C@@H]([C@H](O)C2CCCCC2)NC(=O)C12CCN(Cc1ccc(Oc3ccc(C(=O)O)cc3)cc1)CC2
active: [3] 32.9 µM | [5] 71.5 µM
inactive: [1] | [2] | [4] | [6] | [7] | [8] | [9] | [11] | [12] | [13] | [14] | [15] | [16] | [17] | [18] | [19] | [20]

Nc1ccn([C@@H]2O[C@H](CO)[C@@H](O)[C@@H]2O)c(=O)n1
inactive: [2] | [3] | [4] | [5] | [6] | [7] | [8] | [9] | [10] | [11] | [12] | [13] | [15] | [18] | [19] | [20]
active: [1] 0.0394 µM | [16] 6.66 µM

CCn1nc(C)c2c1C(=O)NCC(c1ccc(O)cc1)=N2
inactive: [1] | [2] | [3] | [4] | [5] | [6] | [7] | [8] | [9] | [11] | [12] | [13] | [14] | [15] | [16] | [17] | [18] | [19] | [20]

CCCc1ccccc1
inactive: [1] | [2] | [3] | [4] | [5] | [7] | [8] | [9] | [10] | [11] | [12] | [13] | [14] | [15] | [16] | [17] | [18] | [19] | [20]

OCCNCCO
inactive: [1] | [2] | [3] | [4] | [5] | [6] | [7] | [8] | [9] | [10] | [11] | [12] | [13] | [14] | [15] | [16] | [17] | [18] | [19] | [20]
